PubChem BioAssay (EPA / NIEHS)
Several values for one entry are separate records, joined by “and”; a condition that tells them apart may be missing. Equal entries are not always repeated. Results filed as inconclusive are left out. Where a structure was tested more than once in an assay, its records may differ in their call. Activity calls are given as the source filed them. How the source made its calls: active means hit-call score of the fitted dose curve at least 0.9, where 1 is the maximum; inconclusive means response in the unintended direction; inactive means score below 0.9.

Columns and labels:
[1] = Tanguay_ZF_120hpf_CFIN_legacy: (Legacy) Oregon State University Tanguay Lab 120 Hour Post-fertilization zebrafish Assay for Caudal Fin Malformation (AID 2283649)
Summary of the method: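 Embryos were collected from Tropical 5D wild-type adults and dechorionated at 4 hpf. At 6 hpf each was exposed, one per well, at 0.64% DMSO and 28C. At 120 hpf fin morphology was scored; dead embryos were excluded.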

[2] = Tanguay_ZF_120hpf_PIG_legacy: (Legacy) Oregon State University Tanguay Lab 120 Hour Post-fertilization zebrafish Assay for Pigmentation Malformation (AID 2283650)
Summary of the method: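 Tropical 5D wild-type zebrafish embryos, dechorionated with pronase at 4 hpf, were exposed singly from 6 hpf to 120 hpf statically at 28C in sealed, dark plates with 0.64% DMSO; pigmentation scored present/absent by brightfield microscopy, fitted against DMSO.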

[3] = Tanguay_ZF_120hpf_CIRC_legacy: (Legacy) Oregon State University Tanguay Lab 120 Hour Post-fertilization zebrafish Assay for Circulatory Malformation (AID 2283651)
Summary of the method: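 Read-out: presence or absence of circulatory malformation at 120 hpf, scored by brightfield microscopy, fitted in the gain-of-signal direction against DMSO baseline. Wild-type 5D larvae were exposed from 6 hpf after enzymatic chorion removal.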

[4] = Tanguay_ZF_120hpf_TRUN_legacy: (Legacy) Oregon State University Tanguay Lab 120 Hour Post-fertilization zebrafish Assay for Truncated Body (AID 2283655)
Summary of the method: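 5D wild-type larvae; pronase dechorionation; static exposure 6→120 hpf, 28C; DMSO 0.64% final; 5uM trimethyltin chloride positive control. Readout: presence/absence of truncated body, analyzed relative to DMSO.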

[5] = Tanguay_ZF_120hpf_NC_legacy: (Legacy) Oregon State University Tanguay Lab 120 Hour Post-fertilization zebrafish Assay for Notochord and Tail Malformation (AID 2283656)
Summary of the method: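 Dechorionated Tropical 5D wild-type zebrafish embryos, one per well from 6 hpf, statically exposed to 120 hpf at 28C in 0.64% DMSO final. Notochord distortion scored present/absent by brightfield; dead embryos excluded.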

[6] = test system: Thyroperoxidase (TPO), gene 54314; assay: CCTE_Simmons_AUR_rTPO: CCTE's Amplex UltraRed Assay for Thyroperoxidase (TPO) Inhibition, Simmons Lab (AID 2283662);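 further: potency for loss of signal meaning inhibition of peroxidase activity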
Summary of the method: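 Cell-free peroxidase activity assay using rat thyroid gland microsomes with excess H2O2 (300 uM) and 25 uM Amplex UltraRed. Compounds tested from 5 nM to 87.5 uM; fluorescence measured after 30 min at 37C, analysed relative to DMSO baseline.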

[7] = read-out: xenobiotic metabolism (CYP1A2), CYP1A2 (gene 1544); assay: CLD_CYP1A2_6hr: CellzDirect (CLD) Gene Expression Assay for xenobiotic metabolism (CYP1A2) at 6 hours (AID 2283663);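 on AC50: potency is for induction meaning a rise in mRNA above DMSO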
Summary of the method: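 Primary human hepatocytes from two donor preparations, dosed daily with multiple concentrations in 0.2% DMSO and harvested at 6 h. CYP1A2 mRNA induction measured by chemiluminescent qNPA, gain of signal fitted against DMSO; cytotoxicity flagged morphologically.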

[8] = CCTE_Simmons_CellTiterGLO_HEK293T: Viability Assessment in CCTE's Assays for Thyroperoxidase (TPO) Inhibition, Simmons Lab (AID 2283665)
Summary of the method: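 HEK293T, 10 000 cells/well, DMEM + 1% FBS; 8-pt titration 5 nM–87.5 uM [final], 0.5% DMSO; 24 hr, 37C, 5% CO2; CellTiter-Glo luminescence; n=3 biological replicates.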

[9] = read-out: sulfotransferase (SULT2A), SULT2A1 (gene 6822); assay: CLD_SULT2A_6hr: CellzDirect (CLD) Gene Expression Assay for sulfotransferase (SULT2A) at 6 hours (AID 2283669);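 further: hits raise transcript level above the DMSO vehicle baseline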
Summary of the method: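 Primary human hepatocytes from two donor preparations were dosed daily with chemicals or 0.2% DMSO and harvested at 6 h. Transcript induction read by qNPA chemiluminescence, fitted for gain of signal relative to DMSO; morphology-based cytotoxicity annotated.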

[10] = Tanguay_ZF_120hpf_TR_legacy: (Legacy) Oregon State University Tanguay Lab 120 Hour Post-fertilization zebrafish Assay for Touch Response (AID 2283667)
Summary of the method: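 Tropical 5D wild-type zebrafish embryos were exposed statically in sealed, foil-covered plates at 28C until 120 hpf, with 0.64% (vol/vol) final DMSO. Touch response was scored as present or absent; embryos that died were not scored.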

[11] = read-out: alkyl and aryl transferase (GSTA2), GSTA2 (gene 2939); assay: CLD_GSTA2_6hr: CellzDirect (CLD) Gene Expression Assay for alkyl and aryl transferase (GSTA2) at 6 hours (AID 2283666)
Summary of the method: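 Primary human hepatocytes from two donor preparations were dosed daily with fresh compound at multiple concentrations, 0.2% DMSO vehicle. GSTA2 mRNA was measured at 6 hours by qNPA chemiluminescence; induction fitted relative to DMSO, with cytotoxicity flagged morphologically.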

[12] = read-out: xenobiotic metabolism (CYP2C9), CYP2C9 (gene 1559); assay: CLD_CYP2C9_6hr: CellzDirect (CLD) Gene Expression Assay for xenobiotic metabolism (CYP2C9) at 6 hours (AID 2283664)
Summary of the method: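 Primary human hepatocytes dosed daily with test chemicals at multiple concentrations; harvested at 6 h. CYP2C9 mRNA induction measured by qNPA chemiluminescence. Gain of signal fitted against 0.2% DMSO vehicle; cytotoxicity annotated from phase-contrast morphology.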

[13] = read-out: xenobiotic metabolism (CYP1A1), CYP1A1 (gene 1543); assay: CLD_CYP1A1_6hr: CellzDirect (CLD) Gene Expression Assay for xenobiotic metabolism (CYP1A1) at 6 hours (AID 2283661)
Summary of the method: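 Primary human hepatocytes from two donors, compound versus 0.2% DMSO vehicle. CYP1A1 mRNA measured 6 h after dosing by quantitative nuclease protection assay with chemiluminescent read-out; induction fitted relative to DMSO, cytotoxicity flagged by microscopy.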

[14] = read-out: organic anion transporter (SLCO1B1), SLCO1B1 (gene 10599); assay: CLD_SLCO1B1_6hr: CellzDirect (CLD) Gene Expression Assay for organic anion transporter (SLCO1B1) at 6 hours (AID 2283668);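 further: active means mRNA induction above DMSO baseline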
Summary of the method: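 Primary human hepatocytes dosed daily with test chemicals (multiple concentrations) in 0.2% DMSO vehicle; harvested at 6 h. SLCO1B1 mRNA quantified by qNPA chemiluminescence, fitted as gain-of-signal versus DMSO; cytotoxicity from phase-contrast morphology flagged alongside.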

Measured: AC50

COP(=S)(OC)Oc1ccc(SC)c(C)c1
active: [6] 34.3 µM | [7] 5.14 µM
inactive: [1] | [2] | [3] | [4] | [5] | [8] | [9]

COP(=O)(OC)OC=C(Cl)Cl
active: [6] 21 µM
inactive: [1] | [2] | [3] | [5] | [7] | [8] | [10]

CC(C)(C)C(O)C(Oc1ccc(Cl)cc1)n1cncn1 (configuration not stated)
active: [2] 44.2 µM and 47.8 µM | [3] 40.6 µM | [4] 32.2 µM and 47.2 µM | [10] 41.5 µM and 65.4 µM
inactive: [2] | [3] | [4] | [5] | [7] | [11] | [10] | [9]

O=C(NC(=O)c1c(F)cccc1F)Nc1ccc(OC(F)(F)C(F)OC(F)(F)F)c(Cl)c1 (configuration not stated)
not listed: [1] | [6] | [8] | [13] | [14]
inactive: all other assays above

O=C(O)CCCOc1ccc(Cl)cc1Cl
not listed: [1] | [6] | [8]
inactive: all other assays above

Cc1cc(C)nc(NC(=O)NS(=O)(=O)c2ccccc2C(=O)OC2COC2)n1
inactive: [12] | [9]

CC[C@H](C)[C@H]1O[C@]2(C=C[C@@H]1C)C[C@@H]1C[C@@H](C/C=C(\C)[C@@H](O[C@H]3C[C@H](OC)[C@@H](O[C@H]4C[C@H](OC)[C@@H](O)[C@H](C)O4)[C@H](C)O3)[C@@H](C)/C=C/C=C3\CO[C@@H]4[C@H](O)C(C)=C[C@@H](C(=O)O1)[C@]34O)O2 (tested in a mixture with another compound)
active: [10] 450 nM
inactive: [2] | [3] | [4] | [5] | [14] | [9]

CCS(=O)(=O)c1cccnc1S(=O)(=O)NC(=O)Nc1nc(OC)cc(OC)n1
inactive: [13] | [7] | [11] | [14]

CCN(CC)C(=O)SCc1ccc(Cl)cc1
inactive: [2] | [3] | [5] | [7] | [11] | [10] | [14] | [9]

N#CN
active: [6] 2.93 µM
not listed: [1] | [5] | [12]
inactive: all other assays above

COC(=O)c1ccccc1CS(=O)(=O)NC(=O)Nc1nc(OC)cc(OC)n1
inactive: [7] | [12] | [11] | [9]

CNC(=O)CSP(=S)(OC)OC
active: [6] 7.2 µM | [7] 0.327 µM
inactive: [3] | [5] | [12] | [8] | [11] | [10] | [14]

CCC(C)(NC(=O)c1cc(Cl)c(C)c(Cl)c1)C(=O)CCl (configuration not stated)
active: [10] 57800 nM
not listed: [1] | [2] | [6] | [8] | [13]
inactive: all other assays above

CCC(C)(C)C(=O)OC1=C(c2ccc(Cl)cc2Cl)C(=O)OC12CCCCC2
inactive: [2] | [3] | [4] | [11] | [10]

CCc1ccc(C(=O)NN(C(=O)c2cc(C)cc(C)c2)C(C)(C)C)cc1
active: [7] 33.7 µM
not listed: [1] | [3] | [6] | [8] | [13]
inactive: all other assays above
